Bioassay records deposited in PubChem by National Center for Advancing Translational Sciences (NCATS).
An excerpt weighted towards active compounds, which were near 11% of everything screened.
Luciferase inh: Firefly luciferase inhibition profiling of diverse chemical library using quantitative high-throughput screening; purified P. pyralis luciferase, luminescence, biochemical; Potency, µM (doses to about 115 µM), actives largely listed as inhibitors; Luciferin 4-monooxygenase (Photinus pyralis), P08659; AID 1347043, 2019; 76,000 compounds, 2.5% hits; note: nearly all actives have a fitted effect of over 65% in size
Target sequence (P08659 whole entry, looked up): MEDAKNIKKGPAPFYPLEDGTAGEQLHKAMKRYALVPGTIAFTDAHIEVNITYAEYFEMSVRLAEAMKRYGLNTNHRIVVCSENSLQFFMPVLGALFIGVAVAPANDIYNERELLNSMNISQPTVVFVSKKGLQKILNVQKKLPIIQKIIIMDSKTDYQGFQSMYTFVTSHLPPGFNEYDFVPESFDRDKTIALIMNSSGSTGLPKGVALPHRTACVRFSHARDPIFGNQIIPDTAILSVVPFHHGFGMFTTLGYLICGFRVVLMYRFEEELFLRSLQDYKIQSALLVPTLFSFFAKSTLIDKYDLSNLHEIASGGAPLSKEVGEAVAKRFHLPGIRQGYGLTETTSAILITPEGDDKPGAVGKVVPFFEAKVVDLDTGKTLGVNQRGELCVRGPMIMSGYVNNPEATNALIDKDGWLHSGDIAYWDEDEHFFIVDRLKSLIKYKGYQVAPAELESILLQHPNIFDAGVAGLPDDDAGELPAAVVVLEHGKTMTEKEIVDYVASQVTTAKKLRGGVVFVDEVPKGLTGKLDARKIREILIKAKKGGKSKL
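FLuc 10nM, D-luciferin 10uM, ATP 10uM, Mg acetate 10mM, Tris acetate pH 7.5, Tween/BSA; cpd qHTS; enzyme added last; CCD luminescence.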
HEK293 tox: Cytotoxic Profiling in HEK 293 Cell Line of Diverse Libraries Using Quantitative High-Throughput Screening; HEK 293 viability, ATP luminescence (CellTiter-Glo), 48-72 h; 94,000 compounds, 6.6% hits; Potency, µM (highest dose often 115 µM), without a hit: at the highest dose activity change, negative = cytotoxicity, hits mostly inhibitors; note: nearly all actives have a fitted effect of over 60% in size
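Luminescence from cellular ATP, measured with CellTiter-Glo, indicates HEK 293 viability. Cells plated at 250 cells/well are treated with compound for 48 or 72 hr at 37 degree Celsius before reagent addition.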
NPR1 antag: Natriuretic polypeptide receptor (hNpr1) antagonism - Primary qHTS | HEK293 hNpr1 GloSensor cGMP, ANP-stimulated luminescence | 76,000 compounds, 1.6% hits | Potency, µM (series often up to 46.3 µM), for inactives: top-dose activity change, negative = inhibition, actives largely listed as inhibitors; calls by dose curve; note: nearly all actives have a fitted effect of over 60% in size
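HEK293 cells stably expressing human Npr1 and cGMP GloSensor pGS-40F, loaded 2 h with 2% GloSensor reagent, given compound 30 min at room temperature. Luminescence read before and 20 min after 0.1 nM hNppA.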
3T3 cytotox: Cytotoxic Profiling in NIH 3T3 Cell Line of Diverse Libraries Using Quantitative High-Throughput Screening; 94,000 compounds, 4.3% hits; Potency, µM (titrated, usually from 96.7 µM), inactives show at the highest dose activity change, negative = cytotoxicity, usual class: inhibitors; AID 1345082, 2018; NIH 3T3 viability, CellTiter-Glo ATP luminescence, 48-72 h; note: nearly all actives have a fitted effect of over 55% in size
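Mouse fibroblast NIH 3T3 cells, 400 per well, received compound via pintool and were incubated for 48 or 72 hr prior to CellTiter-Glo ATP luminescence measurement.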
* hit, by the source's call; i = inactive; ? = inconclusive; / = no result given; [ ] = dose if it differs, or a comment. Unless noted, calls come from the whole dose curve; as a rule, active = well fitted curve in the direction sought with a large enough effect; inconclusive = small, poorly fitted or top-dose-only effect, or another doubt; inactive = no such curve, though single readings can be large; an effect the other way counts as inactive or inconclusive. % is set by controls: 0 for no effect and ±100 for the full control effect; potency is the fitted concentration of half-maximal effect.

SMILES | Luciferase inh | HEK293 tox | NPR1 antag | 3T3 cytotox
COc1ccccc1-c1ccnc(-c2nnc(C)n2Cc2ccncc2)c1 | i | -17%[172 µM] | -2%[70.6 µM] | 56µM*
O=C(c1ccncc1)N1CCCN(c2ccc3nnc(-c4ccccc4)n3n2)CC1 | / | -12% | / | -27%
CCCc1ccc([S+](=O)([O-])N2CCC3(CC2)CNC(=O)C3CO)cc1 (stereo not given) | / | ? | / | -16%
O=C(Cc1cccc(F)c1)N1CCC(OCCOc2cccnc2)CC1 | / | -29% | / | -23%
COCC(=O)NC1CCC12CCN(S(=O)(=O)c1ccccc1)CC2 (stereo not given) | / | i | / | -20%
CC1(COCC2CC2)COc2ccc(C(=O)Nc3ccccc3)cc2N1 (stereo not given) | 22µM* | ? | -30%[70.6 µM] | ?
COc1ccc(-c2ccc3nnc(CNC(=O)c4cccc(NC(C)=O)c4)n3n2)cc1 | i | -16% | 6% | -14%
COc1ccc2cc(C(=O)N3CCC(Cc4ccc(C(=O)NC5CC5)cc4)CC3)[nH]c2c1 | i | 35µM* | ? | 28µM*
COc1ccc(CN2CCNc3cc(Nc4ccccc4)ncc3C2)cc1O | i | 100µM* | -12%[70.6 µM] | 79µM*
COc1ncccc1-c1cc2c(ccn2CC2CCN(C)CC2)c(N2CCOCC2)n1 | i | 89µM* | -13%[70.6 µM] | 45µM*
COc1ccccc1CCC(=O)N1CCC(Cc2nc(-c3ccccc3)no2)CC1 | i | ? | ? | ?
Cc1ccc(NC(=O)Cn2ccn3nc(-c4ccccc4)c(CO)c3c2=O)cc1F | i | ? | -11% | ?
CCOC(=O)[C@H]1[C@@H](O)C(=O)N(Cc2ccccc2)C12CCN(C(=O)N(C)C)CC2 | / | -14% | / | ?
O=C(CNC(=O)c1cccc(-c2ccc(C(F)(F)F)cc2)c1)NCc1ccc2c(c1)OCO2 | / | ? | / | -18%
COCCNc1ncccc1-c1noc([C@@H]2CCCN2Cc2ccccn2)n1 | i | 22µM* | 3%[70.6 µM] | ?
Cc1noc(-c2ccc(OC3CN(C(=O)CC4CCCC4)C3)cc2)n1 | i | 32µM* | ? | ?
Cc1cc(F)ccc1-c1cccc(COc2cnc3c(ccn3CC(=O)O)c2)c1 | i | ? | -1%[70.6 µM] | -10%[138 µM]
COCCNC(=O)c1ccc(-c2ccc(OC)nn2)cc1 | / | ? | / | -11%[138 µM]
COc1cccc(C(=O)N2CCOc3ccc(CN4CCc5ccccc5C4)cc3C2)c1 | i | 45µM* | -4% | ?
COCCCn1c(C)cc(C(=O)NCCc2noc(COC)n2)c1C | i | 5% | 0% | i
O=C1CC(c2ccccc2)N(S(=O)(=O)c2ccc3c(c2)OCCO3)CCCCCN1 (stereo not given) | i | -10% | -1% | 4%
O=C1N2CCCC2CN1C1CCN(Cc2ccccc2C(F)(F)F)CC1 (stereo not given) | i | ? | -1% | ?
COc1cccc(C(=O)N2CCCN(c3ccc4nnc(-c5ccccc5)n4n3)CC2)c1 | / | -25% | / | ?
Cc1cc(C)n(CCCNC(=O)c2cc(COc3ccc4sc(C)nc4c3)on2)n1 | i | 1% | 7% | 1%
CN1CCC(Oc2nccnc2N2CCc3ccccc3C2)C1 (stereo not given) | i | ? | -13% | ?
SMILES | Luciferase inh | HEK293 tox | NPR1 antag | 3T3 cytotox
COc1ccccc1-c1ccc(CN2CCN(c3cc(Cl)ncn3)C(=O)C2)cc1 | i | 45µM* | -11%[70.6 µM] | ?
CC(C)c1noc(-c2ccn3c(CNC(=O)c4cccc(N(C)C)c4)nnc3c2)n1 | 28µM* | ? | -9% | ?
COc1ncccc1-c1cnc2[nH]cc(CC(=O)Nc3ccccc3)c2c1 | i | ? | ? | 40µM*
CC(C)(O)C#Cc1ccc(CN2CCC(CO)(CCCc3ccccc3)CC2)cc1 | i | ? | -4% | ?
O=C(CC1CCCC1)NCC1CCC(=O)N(Cc2ccccc2)CC1 (stereo not given) | / | ? | / | -23%
Cc1ccc(NC(=O)N2Cc3[nH]cnc3C[C@H]2c2nc(-c3ccc(Cl)cc3)no2)cc1 | 40µM* | 71µM* | ? | ?
CC1=C[C@@H](CN2CCC(C(N)=O)CC2)[C@H](C(C)C)C[C@H]1Cc1nnc(-c2ccc(N(C)C)cc2)o1 | i | 40µM* | 5% | 35µM*
CNC(=O)c1cc(C)nc2onc(C3CCCN(C(=O)COC)C3)c12 (stereo not given) | / | 3%[172 µM] | / | i
COC(=O)N1CCC(c2nn(-c3ccccn3)c(=O)[nH]2)CC1 | / | i | / | -7%[138 µM]
COc1ccc(CN2CC(O)CN([S+](=O)([O-])c3ccc(F)cc3)CC2=O)cc1 (stereo not given) | / | ? | / | -30%
CCOC(=O)c1ccc(NC(=O)N2CCc3c(nc4cc[nH]n4c3=O)C2)cc1 | i | 9% | 1% | i
O=C1NCCCCCCN(C(=O)CN2CCCCCC2)[C@H]2C[C@H](c3nc(-c4cccnc4)no3)C[C@@H]12 | i | -6% | -4% | -13%
O=C(NC1CCOC2(CCOCC2)C1)c1cnc2c(O)cccn2c1=O (stereo not given) | i | -12% | -3% | ?
CO[C@H]1C(=O)N(C2CCN(C(=O)Nc3ccc4c(c3)OCCO4)CC2)[C@H]1c1ccncc1 | / | -1% | / | -12%
COc1ccc(-c2cc(N3CCC(NC(=O)c4cc(Cl)ccc4F)CC3)n[nH]2)cc1 | i | ? | 0% | -7%
CN(C)CCOCC1(C)COc2ccc(C(=O)Nc3ccc4[nH]ccc4c3)cc2N1 (stereo not given) | 50µM* | ? | 2%[70.6 µM] | ?
Cc1ccc(C(CC(=O)Nc2ccc(F)cc2)c2c[nH]c3ccccc23)cc1 (stereo not given) | i | ? | -26% | 45µM*
Cc1cccc(-c2cccc(NC(=O)C3CCCN(C(=O)c4cccc(C)n4)C3)c2)c1 (stereo not given) | 25µM* | ? | -2% | ?
C=CCn1cc2c3c(cccc31)[C@H](CC(C)C)N[C@H](C(=O)NC1CCCC1)C2 | i | 40µM* | 0%[70.6 µM] | 32µM*
Cc1cc(=O)n(CC(=O)Nc2ccc(Br)cc2F)c(N2CCC(C)CC2)n1 | i | ? | -9% | 16µM*
CC(=O)Nc1ccc(S(=O)(=O)N[C@H]2CO[C@H]3[C@@H]2OC[C@H]3OC(=O)Nc2ccc(C(C)=O)cc2)cc1 | i | i | -6% | -22%
O=C1CCN(CC(O)Cc2ccccc2)c2ccc(F)cc2CN1Cc1ccccc1 (stereo not given) | / | 32µM* | / | ?
COc1ccc(Nc2ccnc(N3CCCC(C(=O)NCc4ccc(F)cc4)C3)n2)cc1 (stereo not given) | / | ? | / | 28µM*
Cc1cc(C)c(CNC(=O)c2cc(-c3cccnc3)cc3c2OCCN3C(C)C)c(=O)[nH]1 | i | 100µM* | 0%[70.6 µM] | ?
COc1ccc(CCC(=O)N2CCC(Cc3nc(C4CCOCC4)no3)CC2)cc1 | i | ? | 6% | -25%
COc1ccc2[nH]c3c(c2c1)CCN(C)C31CCN(C(=O)COc2ccc(F)cc2)CC1 | i | ? | -16% | ?
